Shown are actives, neighbours in structure and some others; about 1.4% of the full set was active somewhere.
BJeLR viability: BJeLR cell viability loss | inhibition, % (no concentration beside the values) | BJeLR (HRASV12) viability, CellTiter-Glo ATP luminescence, 48 h | AID 1554 | hit rate 0.17% among 300,000; in the data active = inhibition above about 50%; inconclusive = no clear call, values can overlap the other calls
PrPC TRFRET: inhibitors of human cell surface prion protein PrPC | P04156 | TR-FRET read-out | inhibition, % at 13.8 µM | hit rate 0.43% among 370,000 | AID 720596; in the data active = inhibition above about 24%
RecA splice inh: inhibitors of M. tuberculosis RecA intein splicing. P9WHJ3. cell-free RecA intein splicing, fluorescence. inhibition, % (test concentration not listed). hit rate 0.75% among 290,000; in the data active = inhibition above about 30%; inconclusive = no clear call, values can overlap the other calls
PrP 5UTR inh: inhibition of PrP 5' UTR reporter expression; cell-based PrP 5' UTR mRNA reporter, plate reader; inhibition, % (test concentration not listed); hit rate 0.35% among 340,000; in the data active = inhibition above about 52%
Mtb hypoxia inh: Mtb hypoxia fluorescent reporter inhibition; fluorescence inhibition, % (no concentration beside the values); hit rate 0.1% among 300,000; M. tuberculosis hypoxia-regulated fluorescent reporter, fluorescence; in the data active = fluorescence inhibition mostly above about 23%, no sharp cut-off; inactive = mostly below about 17%
3CLpro inhibitor: SARS-CoV 3CLpro protease inhibition; P0C6X7; recombinant SARS-CoV 3CLpro, quenched FRET peptide cleavage; inhibition, % at 6 µM; hit rate 0.14% among 290,000; AID 1706; in the data active = inhibition above about 12%
GFP chromo cs: counter-screen: blocks GFP chromophore formation; shares compounds with RecA splice inh; cell-free GFP chromophore formation, fluorescence; EC50, µM; hit rate 83% among 2,100; AID 434968; call rule not given here
A number is an active result; - = inactive; ? = inconclusive; . = not tested or not shown.

SMILES | BJeLR viability | PrPC TRFRET | RecA splice inh | PrP 5UTR inh | Mtb hypoxia inh | 3CLpro inhibitor | GFP chromo cs
Cc1cc(=O)n(-c2ccc(O)cc2)[nH]1 | - | - | 97 | - | - | - | 2.2
CCCC(=O)NC(=S)Nc1c(C)cc(Br)cc1C | - | - | - | - | . | - | .
O=C(COC(=O)C1CC(=O)N(Cc2ccco2)C1)c1ccc(OC(=O)c2ccco2)cc1 (stereo not given) | - | - | 35 | - | - | - | -
O=C1C(Cl)=C(N2CCOCC2)C(=O)N1c1ccccc1Cl | - | . | 85.9 | - | - | - | 5.62
Oc1c(C=NCc2ccc(F)cc2)[nH]c2ccc(Br)c(Cl)c12 | - | - | 43 | . | . | - | 6.1
CC(=O)OCCNc1cc(Sc2nc3ccccc3[nH]2)c2nonc2c1[N+](=O)[O-] | - | - | - | - | . | - | .
COc1cc(NC(C)CCCN)c2ncccc2c1Oc1ccccc1 (stereo not given) | - | - | 36 | - | - | - | 33
Oc1[nH]c(=S)sc1C=C1N=c2ccccc2=N1 | - | - | 57 | - | - | - | -
O=C1C=C(Nc2ccc(O)cc2)C(=O)c2ccccc21 | - | - | 72.5 | - | - | - | 3.65
CC(=O)Nc1ccccc1NC(=O)CC(C)=NNC(=O)c1ccccn1 | . | . | . | . | - | . | .
CCN(CC)S(=O)(=O)c1cccc(-c2nn(-c3ccccc3)cc2/C=C(\C#N)C(=O)NCc2ccco2)c1 | - | - | - | - | - | - | .
COc1ccc(C=NNC(=O)CCN2CCCCC2c2cccnc2)cc1Cn1cc([N+](=O)[O-])cn1 (stereo not given) | . | . | . | . | - | . | .
Cc1cc(SCCC(=O)O)nc2ccccc12 | - | - | - | - | - | - | .
CCOc1ccc(/C(O)=C2/C(=O)C(=O)N(c3ccccn3)C2c2ccc(Cl)cc2)c(C)c1 (stereo not given) | - | - | - | - | - | - | .
CC(=O)c1ccc(Nc2ncnc3ccc(Br)cc23)cc1 | . | - | . | . | . | . | .
O=[N+]([O-])c1ccccc1S(=O)(=O)Oc1ccc(C=Nn2cnnc2)cc1 | . | . | . | . | - | . | .
C=C(C)C1C2OC(=O)C1[C@]1(O)CC3O[C@]34C(=O)OC2[C@]14C (stereo not given in full) | . | . | . | . | - | . | .
CCOC1=C/C(=C/c2c(N)n3nc(-c4ccccc4)sc3nc2=O)C=CC1=O | - | - | - | - | - | - | .
Cc1cc(=O)cc(C)n1-c1ccc(O)cc1 | - | - | - | - | - | - | .
CCC1(CC)C(=O)C2=C3C(CC(C(=O)OC)CC(C(=O)OC)C31)n1c(=O)n(C)c(=O)n1C2C (stereo not given) | . | . | . | . | - | . | .
COc1ccc(C2CC(c3ccccc3)Oc3cc(OC)cc(OC)c32)cc1 (stereo not given) | . | . | . | . | - | . | .
CCCCNC(=O)CSc1nc2ccccc2c(=O)n1Cc1ccc2c(c1)OCO2 | - | - | - | - | - | - | .
O=C(ON=Cc1ccc(N2CCCCC2)c([N+](=O)[O-])c1)c1ccc(Cl)cc1Cl | . | . | . | . | - | . | .
N=c1c2c(-c3ccccc3)c(-c3ccccc3)n(Cc3ccco3)c2ncn1CCCN1CCOCC1 | - | - | - | - | - | - | .
O=C1C(Cl)=C(NCCN2CCCCC2)C(=O)c2ccccc21 | - | . | 48 | - | - | - | 26
SMILES | BJeLR viability | PrPC TRFRET | RecA splice inh | PrP 5UTR inh | Mtb hypoxia inh | 3CLpro inhibitor | GFP chromo cs
O=[N+]([O-])c1ccc(Oc2cccc(Br)c2)c2ccncc12 | - | - | 53.0 | - | . | - | 17.4
COC(=O)[C@@H]1C[C@]2(OC(=O)c3ccccc3)C=CC(=O)C[C@@H]2N1C(=O)OCc1ccccc1 | - | - | 56 | - | . | - | 32
O=C(CCl)NN=C(c1ccccc1)c1ccccc1 | - | - | 59 | - | - | - | 26
Cc1ccc(S(=O)(=O)Nc2ccccc2NS(=O)(=O)c2ccc(C)cc2)cc1 | . | - | . | . | . | . | .
CC(OC(=O)c1cc(O)c2ccccc2c1O)C(=O)Nc1ccc(C(N)=O)cc1 (stereo not given) | - | - | 73.1 | - | - | . | 5.18
COc1ccc(NC2=C(NCCO)C(=O)c3ccccc3C2=O)cc1 | - | - | 56.0 | - | - | - | 31
COC(=O)[C@@]1(Cc2ccc(F)cc2)C2c3cc(C(=O)N(C)C)n(Cc4nc5ccccc5[nH]4)c3CC2CN1C(=O)c1ccccc1 (stereo not given in full) | . | . | . | . | - | . | .
O=C1C=Cc2ccccc2C1=O | - | . | 38.9 | - | . | - | 9.14
COC(=O)C1CC1C(NC(=O)OCc1ccccc1)c1ccccc1 (stereo not given) | . | . | . | . | - | . | .
O=C(Nc1cccc(F)c1)N1CCC(c2ccccc2)CC1 | - | - | 37.7 | - | - | - | -
C/C(CC(=O)Nc1cc(C)ccn1)=N\NC(=O)c1ccncc1 | - | - | 75 | - | . | - | 17
CCCc1[nH]nc2c1C(c1ccoc1)C(C#N)=C(N)O2 (stereo not given) | - | - | 61.2 | - | - | - | 18.8
Cc1cccc(C(=O)NN=Cc2cc(Br)c(Br)o2)c1 | . | . | . | . | - | . | .
NC(=O)C1CCCNc2c(F)cc([N+](=O)[O-])cc2C(=O)NC(CO)C(=O)NC(Cc2ccc(O)cc2)C(=O)N1 (stereo not given) | . | . | . | . | - | . | .
CCCCC1CC1C(NC(=O)c1cccs1)c1ccc(Cl)cc1 (stereo not given) | . | . | . | . | - | . | .
CCOC(=O)c1c(OCC)[nH]c2c1cc(O)c1ccccc12 | - | - | 95.3 | - | - | - | 4.26
CNC(=O)c1c(NC(=O)c2ccc(S(=O)(=O)N3CCCC3)cc2)sc2c1CCN(C(C)C)C2 | - | - | - | . | . | - | .
COc1ccc(NC(=O)Nc2c(O)ccc3ccccc23)cc1 | - | - | 59 | - | - | . | 15
C/C(CC(=O)Nc1cc(C)ccn1)=N\NC(=O)c1ccccc1C | - | - | 50 | - | . | - | 34
CCC(=CC(=O)c1ccncc1)Nc1ccc(Br)cc1 | . | . | . | . | - | . | .
COC(=O)CCSc1cc(NCCOC(C)=O)c([N+](=O)[O-])c2nonc12 | - | - | 53.8 | - | - | - | 24.4
NC(N)=NN=Cc1cn(-c2ccccc2)nc1-c1cccs1 | . | . | . | . | - | . | .
CCOC(=O)N1CCN(C(=O)c2ccc3c(c2)sc2nc(-c4ccc(OC)cc4)cn23)CC1 | - | - | - | - | - | - | .
COc1cc(C(c2c(C)[nH][nH]c2=O)c2c(C)[nH][nH]c2=O)ccc1OC(C)C | - | - | 97 | - | - | - | 0.45
CC1=NN(c2ccccc2)C(=O)/C1=C\c1cn(CCC#N)nc1-c1ccc(Cl)cc1 | - | - | 37.3 | - | . | - | 10.3
Cc1ccc(-c2noc(-c3ccccc3C(=O)N3CCOCC3)n2)cc1 | - | - | - | . | - | - | -
CCc1ccc(OCC(=O)NN=Cc2ccc(OS(=O)(=O)c3ccc(C)cc3)c(OC)c2)cc1 | . | . | . | . | - | . | .
CCOC(=O)C1C2COc3ccc(Cl)cc3C2N2C(=O)CN(Cc3ccc(C)cc3)C(=O)[C@@]12C (stereo not given in full) | . | . | . | . | - | . | .
